Screening results as filed in PubChem BioAssay.
This is a sample that favours compounds with a hit; in the whole collection about 1.9% have one here.
APP transl inh = inhibitors of APP translation via 5'UTR reporter, primary screen, APP 5'UTR luciferase, SH-SY5Y cells; SH-SY5Y APP 5'UTR-luciferase reporter, luminescence; inhibition, % at 2 µM; actives 0.82% (n = 190,000); AID 1285, 2008;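 active = inhibition above a set limit, derived from the sample mean plus 3 SD, cut at about 45% in these data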
Ba/F3 V617F tox = reduced viability of JAK2V617F-dependent Ba/F3 cells, primary screen, JAK2V617F inhibitor project, cell-based, Ba/F3 EpoR-JAK2V617F, luminescence. actives 1.1% (n = 220,000). ATP luminescence. AID 1446, 2008. inhibition, % at 5.6 µM;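 active = inhibition above the campaign mean plus 3 SD over all tested compounds, cut at about 24% in these data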;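 note: cytokine-independent growth of Ba/F3 cells driven by EpoR plus mutant JAK2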
BaF3 tox = parental Ba/F3 cell viability inhibition, counter-screen for JAK2V617F inhibitor project, murine pro-B, CellTiter-Glo luminescence; CellTiter-Glo ATP luminescence; inhibition, % at 5.6 µM; actives 1.1% (n = 220,000); AID 1486, 2009;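 active = inhibition above a per-campaign cutoff, the mean inhibition of all tested compounds plus 3 SD, cut at about 27% in these data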
KLF5 inh = KLF5 expression inhibitors, primary screen, DLD-1 cells, luminescence; DLD-1 KLF5 promoter-luciferase reporter; actives 0.23% (n = 290,000); inhibition, % at 5 µM; AID 1700, 2009;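 active = inhibition above a per-plate limit of that plate's mean compound inhibition plus 3 SD, cut at about 60% in these data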;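 note: higher means less KLF5 promoter-driven luciferase light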
IEC-6 cytotox = cytotoxicity in IEC-6 intestinal epithelial cells, primary screen, cytotoxicity control for KLF5 inhibitor project, cell-based, luminescence; IEC-6 cytotoxicity, luminescence viability; inhibition, % at 5 µM; actives 0.78% (n = 290,000); AID 1825, 2009; in the data active = inhibition above about 22%
A number is an active result; 0 = inactive; - = not tested or not shown; ! = not confirmed by another sample.

SMILES	APP transl inh	Ba/F3 V617F tox	BaF3 tox	KLF5 inh	IEC-6 cytotox
CC(C)CCNc1nc(N)c([N+](=O)[O-])c(N2CCCCCC2)n1	-	-	-	0	0
COc1ccc(NC(=S)NC2CCCCC2)cn1	0	0	0	0	0
Cc1ccc(S(=O)(=O)CCN2C=CC(C(F)(F)F)=NCC2)cc1	-	0	0	0	0
Cc1[nH]n(-c2ccccc2)c(=O)c1/C=N/Nc1nncc(-c2ccccc2)n1	82	53	36	0	0
COc1ccc(OC)c(-c2nnc(SCC(=O)N3CCCC3)o2)c1	-	-	-	0	0
N=c1c(S(=O)(=O)c2ccc(Cl)cc2)cc2c(=O)n3ccccc3nc2n1C1CCCC1	-	-	-	0	0
c1csc(C2Nc3cccc4cccc(c34)N2)c1	0	0	33	0	0
O=C(O)/C=C/c1cccc(OCc2ccccc2)c1	0	0	0	0	0
CC(C)(CO)NCc1cccc(OCc2ccc(Cl)cc2)c1	0	0	0	0	0
CSc1nsc2nc(=O)c(/C=C3\C=Nc4ccccc43)c(N)n12	0	0	56	0	0
OC1(c2cccs2)CN(c2ccc(Cl)cc2)C2=[N+]1CCCC2 (stereo unspecified)	0	0	32	0	0
CCN(CC1CCCO1)C(=O)c1cc(COc2cc(C)c(Cl)c(C)c2)on1 (stereo unspecified)	-	-	-	0	0
COc1cccc(C2(O)CCN(C(=O)C(C)C)CC2)c1	-	0	0	0	0
C[C@H](NC(=O)[C@@H]1Cc2ccccc2CN1)C(=O)NC1CCCC1	-	-	-	0	0
COc1cc(CNn2cnnc2)ccc1OCC(=O)NC1CCCCC1	64	0	0	0	0
O=C(C1Cc2ccccc2CN1C(=O)c1ccccc1)N1CCN(c2ccccc2)CC1 (stereo unspecified)	-	58	47	0	0
CCn1c(SCC(=O)Nc2ccccc2F)nnc1-c1ccoc1C	-	-	-	0	0
O=C(Oc1cccnc1)c1ccco1	46	0	0	0	0
Cc1[nH]n(-c2ccccc2)c(=O)c1C=Nc1cccc2cccnc12	70	0	0	0	23
CC(=O)N1CCN(c2ccc(NC(=O)c3ccc(Br)o3)cc2Cl)CC1	0	0	0	0	0
COc1ccccc1N1CCN(C(=O)CCCn2nc(C)c([N+](=O)[O-])c2C)CC1	0	0	0	0	0
COc1cccc2sc(Nc3nc(-c4cc5ccccc5oc4=O)cs3)nc12	91.3	0	0	0	0
O=C(CCCn1cc([N+](=O)[O-])cn1)Nc1ccc2c(c1)OCO2	-	-	-	0	0
CCOC(=O)c1ccc(NC(=S)NC(=O)COc2ccccc2)cc1	0	0	0	0	0
O=C(CSc1nnc(COc2cccc3cccnc23)o1)N1CCc2ccccc21	0	0	94	0	0
SMILES	APP transl inh	Ba/F3 V617F tox	BaF3 tox	KLF5 inh	IEC-6 cytotox
Cc1ccc(/C=C/C(=O)c2cc(Br)ccc2OC(=O)c2ccco2)cc1	50.6	0	0	0	0
CN(Cc1ccccc1)C(=O)C1CCN(S(=O)(=O)c2cccc3nsnc23)CC1	-	-	-	0	0
C#CCn1cc(/C=N/Nc2nc3ccccc3[nH]2)c2ccccc21	0	0	0	0	31
C/C(=N\NC(=O)c1cc(C)nc2ccccc12)c1ccc([N+](=O)[O-])cc1	0	0	0	0	0
CCC(=O)NC(Cc1ccccc1)c1ccc2c(c1)OCCCO2 (stereo unspecified)	0	39	31	0	0
O=Cc1ccc(Oc2cnccn2)cc1	75.7	0	0	0	0
O=[N+]([O-])c1ccc(C[n+]2cccc3ccc4cccnc4c32)cc1	0	60	76	0	0
Cn1c(COc2ccccc2O)[n+](C)c2ccccc21	-	-	-	0	0
O=C(N/N=C\c1c(O)ccc2ccccc12)c1ccc(O)cc1	-	-	-	0	0
CCN(c1ccccc1)S(=O)(=O)c1ccc(OC)c(NC(=O)CN(C)C)c1	0	0	33	0	0
COC(=O)c1ccc(Cn2nnc3c(=O)[nH]c(C4CCCN(S(=O)(=O)c5cccc(Cl)c5)C4)nc32)cc1 (stereo unspecified)	-	-	-	0	0
CCN(CC)S(=O)(=O)c1ccc(Oc2ccc(S(=O)(=O)N(CC)CC)cc2)cc1	0	33	40	0	0
O=C(NCc1cccs1)C1CCN(c2ccc(S(=O)(=O)N3CCOCC3)cc2Cl)CC1	92.7	72.6	77.8	74.3	76.1
CCCCC(C(=O)O)C(C)CC(=O)Nc1ccn(-c2ccccc2)n1 (stereo unspecified)	0	0	0	0	0
O=c1[nH]n(Cc2ccccc2)c2ccccc12	-	-	-	0	0
CC(=O)Nc1ccc(S(=O)(=O)N(C)CCOCc2ccccc2)cc1	0	0	43	0	0
O=C(Cn1ncc(Cl)c(Cl)c1=O)c1ccc(Cl)cc1	81	0	0	0	0
O=C(/C=C/c1cccc([N+](=O)[O-])c1)n1cnc2ccccc21	51	0	0	0	0
O=c1[nH]cc(O)c(=O)[nH]1	-	0	0	0	0
C=CCn1c(SCC(=O)c2[nH]c(C)c(C(=O)OCC)c2C)nc2scc(-c3ccc(OC)cc3)c2c1=O	60	0	0	0	0
O=C(O)CC1S/C(=N/N=C/C=C/c2ccccc2)NC1=O (stereo unspecified)	0	0	97!	0	0
N#CC[n+]1cc(-c2ccc(Cl)cc2)n2c1CCC2	0	0	0	0	0
CC(C)c1cc(C(=O)Nc2cc(Cl)ccc2O)no1	0	0	37.2	0	0
C=CCNC(=S)N(CC)c1cccc2ccccc12	0	34	36	0	0
CC(C)C(C(=O)Nc1ccc(N2CCOCC2)cc1)N1C(=O)c2ccccc2C1=O (stereo unspecified)	0	0	60.4	0	0
SMILES	APP transl inh	Ba/F3 V617F tox	BaF3 tox	KLF5 inh	IEC-6 cytotox
CC(=O)Nc1ccc(N/C(=N\S(=O)(=O)c2ccccc2)c2ccccc2)cc1	-	-	-	0	0
COc1ccc2nc(NC(=O)CSc3nccc(C)n3)sc2c1	0	0	0	0	0
C[N+]1(CC(=O)NNc2c3ccccc3nc3ccccc23)CCOCC1	0	0	28.9	0	0
O=S(=O)(NCC1(N2CCOCC2)CCCCC1)c1ccc(Cl)cc1C(F)(F)F	-	-	-	0	0
CCCCCc1ccc(OCCC[n+]2ccccc2)c(CCCCC)c1	-	100	84	0	0
Cc1ccc(NC(=O)c2cc(NC(=O)c3ccco3)ccc2N2CCOCC2)cc1	0	0	0	0	0
CN(C)CCC#CC(O)(c1ccccc1)c1ccccc1	0	0	0	0	0
Cn1cc(C(=O)N/N=C/c2c(O)ccc3ccccc23)ccc1=O	50	0	0	0	0
CC(c1nccs1)N(C)C(=O)c1cn(Cc2cccc3ccccc23)nn1 (stereo unspecified)	-	-	-	0	0
